Assay results taken from PubChem BioAssay AID624330 (Southern Research Specialized Biocontainment Screening …, 2012).
Among all 340,000 compounds or so, about 2,100 (0.62%) were called active.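 How the source made its calls: active means first-screen hits whose inhibition reached a set limit at any dose in the follow-up dose series; inconclusive means inhibition above the set first-screen limit but never retested; inactive means the rest.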 Only a sample is shown. Potency and affinity values are given separately.

Molecular target: Rac GTPase-activating protein 1 (Homo sapiens) (UniProt Q9H0H5)
Sequence (Q9H0H5 whole entry, looked up): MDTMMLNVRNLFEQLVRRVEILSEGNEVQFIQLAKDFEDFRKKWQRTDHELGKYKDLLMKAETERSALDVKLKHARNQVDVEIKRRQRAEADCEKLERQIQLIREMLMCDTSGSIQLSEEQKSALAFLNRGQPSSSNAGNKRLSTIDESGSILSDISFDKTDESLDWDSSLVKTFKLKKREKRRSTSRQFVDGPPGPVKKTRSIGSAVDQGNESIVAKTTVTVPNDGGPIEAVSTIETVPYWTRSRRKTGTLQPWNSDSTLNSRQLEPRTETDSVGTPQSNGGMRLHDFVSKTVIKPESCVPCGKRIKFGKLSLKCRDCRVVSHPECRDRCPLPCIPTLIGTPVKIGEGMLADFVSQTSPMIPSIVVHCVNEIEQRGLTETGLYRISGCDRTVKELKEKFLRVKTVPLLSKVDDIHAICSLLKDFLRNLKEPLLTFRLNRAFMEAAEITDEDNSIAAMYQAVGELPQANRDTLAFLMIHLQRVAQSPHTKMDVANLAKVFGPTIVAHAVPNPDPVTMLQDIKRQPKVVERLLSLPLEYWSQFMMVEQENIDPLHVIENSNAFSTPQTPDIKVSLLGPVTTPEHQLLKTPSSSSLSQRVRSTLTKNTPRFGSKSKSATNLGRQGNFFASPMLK
Test: blockers of MgcRacGAP-driven Rac1 GTP hydrolysis – biochemical, ADP Hunter fluorescence, primary and confirmatory, confirmation (AID 624330);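 further: fluorescence reports GDP produced by GAP-driven GTP hydrolysis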
Details: MgcRacGAP-stimulated Rac1 GTP hydrolysis, at 30 µM, active compounds read high, GST-tagged Rac1 F28L mutant substrate

inhibition, inactive:
Cc1ccccc1C(=O)Nc1cc(NC(=O)c2ccccc2C)cc(C(=O)O)c1 10.1%, O=S(=O)(c1ccc(F)cc1)c1nc(-c2ccccc2)oc1N1CCOCC1 9.44%, CC(=O)c1cccc(NC(=O)Cn2cnc(S(=O)(=O)N3CCCCC3)c2)c1 2.19%, CCS(=O)(=O)N1Cc2ccccc2CC1C(=O)N(C)Cc1ccc(OC)cc1OC (stereo unspecified) 5.19%, CCOc1cccc(-c2c(C(=O)N/N=C/c3ccc(C)s3)nnn2-c2nonc2N)c1 0.29%, COc1ccc(C2SCCN2S(=O)(=O)c2ccc(F)cc2)cc1OC (stereo unspecified) 6.1%, O=C(NCCCN1CCCC1=O)c1cccc(S(=O)(=O)N2CCN(c3ccc(F)cc3)CC2)c1 1.69%, COc1ccc(NC(=O)CSc2nc3ccccc3cc2Cc2ccccc2)cc1 3.45%, COc1cccc(CNc2cnc3ccccc3c2)c1O 1.26%, CCOc1ccc(NCc2cc3cc(OC)ccc3[nH]c2=O)cc1 15.8%, COc1ccc(C(=O)NCc2cc(C)nc3ccccc23)cc1 -16.4%, COc1ccc2[nH]c(=O)c(CNc3ccccc3)cc2c1 9.73%, COc1ccc(Nc2c3ccccc3nc3ccccc23)cc1 17.9%, COc1ccc(-c2cccc([C@H]3[C@@H]4C=CCC[C@@]4(C)C(=O)N3Cc3ccccc3)c2)cc1 12.4%, Cc1cccc(C(=O)Nc2cc(NC(=O)c3cccs3)ccc2C)c1 5.54%, CCOc1ccccc1CN1CCN(C2CCSCC2)CC1CCO (stereo unspecified) 7.4%, CN(CC(=O)Nc1ccc(SC(F)F)cc1)C1CCCCC1 9.96%, Nc1ccc2cn[nH]c2c1 2.65%, Nc1ccc2nc(-c3cccc(-c4nc5ccc(N)cc5[nH]4)n3)[nH]c2c1 16.5%, COc1ccc(-c2cc(CCCC(=O)NCCc3ccc(OC)cc3OC)no2)cc1 -0.07%, Cc1sc2nc(CN3CCOCC3)nc(N3CCC(C(N)=O)CC3)c2c1C -3.61%, Cc1sc2nc(CN3CCOCC3)nc(Cl)c2c1C 5.87%, CCC(=O)Nc1cccc(NC(=O)CSc2nc3c(c(=O)n(C)c(=O)n3C)n2C)c1 7.76%, O=C(COc1ccc2ccc(=O)oc2c1)N1CCc2ccccc21 -9.6%, CC(N=c1ccccn1C(=O)Nc1cccc(C(F)(F)F)c1)c1ccco1 (stereo unspecified) 2.17%, CN1CCN(CC(=O)NN(Cc2ccccc2)c2ccccc2)CC1 31.6%, CCN(CC(=O)NC(=O)NCc1ccccc1)Cc1ccccc1 3.08%, O=C(CN1CCCCC1)NN(Cc1ccccc1)c1ccccc1 10.1%, CC(C)(O)C(=O)NN(Cc1ccccc1)c1ccccc1 4.09%, CCCc1cc(=O)[nH]c(SCC(=O)c2cc(C)n(CC3CCCO3)c2C)n1 (stereo unspecified) 4.29%, Cc1ccc(S(=O)(=O)NC(C)C(=O)N2CCOCCOCCOCCOCC2)cc1 (stereo unspecified) 9.08%, CCc1ccc(NC(=O)C2CCN(S(=O)(=O)c3ccc4c(c3)NC(=O)CO4)CC2)cc1 -14%, Cn1c(=O)cc(-c2ccccc2)c2ccccc21 5.87%, COc1cc(/C=C2\C(=O)ON=C2c2ccccc2)cc(OC)c1OC 15%, O=C1/C(=C/c2ccc([N+](=O)[O-])cc2)C=C(c2ccccc2)N1c1ccccc1 15.2%, COc1cc(/C=C(/C(=O)O)c2ccc(-c3ccccc3)cc2)cc(OC)c1OC 7.82%, CC(C)n1c2ccccc2c2cc([N+](=O)[O-])ccc21 10.7%, Cn1c(-c2ccccc2)cc(=O)c2ccccc21 12.4%, CC(=O)Nc1ccc(NC(=O)CSc2nnc(-c3cccs3)n2C)cc1 5.9%, O=C(/C=C/c1cccc([N+](=O)[O-])c1)NCc1ccccc1 2.96%, CCCCOc1cccc(/C=C(\C#N)C(=O)NC2CC2)c1 4.72%, CC(C)(C)OC(=O)C[C@@H]1C/C=C\C[C@@H](CC(=O)N[C@H](CO)Cc2ccccc2)C(=O)N2CCC[C@@H]2COC1=O 4.93%, CN(CCO)c1ncnc2c1sc1nc(N3CCOCC3)c3c(c12)CCC3 13.9%, O=C(CCl)N(c1ccccc1)c1ccccc1 5.65%, Cc1cc(C(=O)NNC(=O)C2CCCC2)c(C)o1 4.19%, Cc1cnc(NC(=O)c2cccs2)s1 0.1%, NC(=O)C[C@H](N)c1cn([C@@H](CC(N)=O)C(=O)N2CCNCC2)nn1 -0.03%, CN(CC1CCCN(CCc2ccc(Cl)cc2)C1)C(=O)C(=O)c1ccco1 (stereo unspecified) 6.85%, Cc1ccn2cc(C(=O)N3CCN(c4cnn(-c5ccccc5)c(=O)c4Cl)CC3)nc2c1 2.32%, O=C(NCc1ccccc1)NS(=O)(=O)c1ccccc1Cl 2.6%, CCCCCCCCCCCCCCCC[N+](C)(C)CC 18.7%, CCCCCCCCCCCCCCCC[N+](C)(C)CCl 15.1%, COc1ccc(CNC(=O)C(C)N(Cc2ccco2)C(=O)c2snc(C(N)=O)c2N)cc1 (stereo unspecified) -8.32%, COc1ccc(C2CC(c3ccc4ccccc4c3)=NN2C(=O)CSc2ncccn2)cc1 (stereo unspecified) 7.23%, C=CCNCC(=O)N1N=C(c2ccc3ccccc3c2)CC1c1ccc(OC)cc1 (stereo unspecified) 6.55%, CN(C)CC1CCC/C(=C\c2ccc(OC(=O)c3ccc(Cl)cc3)cc2)C1=O (stereo unspecified) 2.37%, COc1ccc(CCNC(=O)CCOc2ccc(C(C)(C)C)cc2)cc1OC 3.35%, CC(=O)Nc1nnc(S(N)(=O)=O)s1 1.42%, CC(=O)Nc1nnc(C)s1 9.89%, Cc1nnc(NC(=O)c2ccco2)s1 4.57%, Cc1ccc(-c2nnc(NC(=O)c3ccco3)s2)cc1 6.39%, CC(C)c1ccc(CNC(=O)C(=O)NCC2CCCO2)cc1 (stereo unspecified) 14.8%, Cc1cc(NS(=O)(=O)c2ccc(NC(=O)COc3ccccc3[N+](=O)[O-])cc2)no1 7.5%, CC1c2ccccc2SC(CCCN(C)C)c2ccccc21 (stereo unspecified) 5.84%, CN(C)CCC1Sc2ccccc2Oc2ccccc21 (stereo unspecified) 17.5%, Cc1onc(-c2c(F)cccc2Cl)c1C(=O)NCc1cccs1 5.78%, COc1ccc(S(=O)(=O)N(C)CC(=O)NCCC2=CCCCC2)cc1 4.26%, O=[N+]([O-])c1ccc2oc(/C=C/c3ccc(O)cc3)nc2c1 13.2%, O=c1[nH]c(/C=C\c2cccc(O)c2)nc(O)c1[N+](=O)[O-] 13.1%, NS(=O)(=O)c1ccc(NC(=S)NNC(=O)c2ccc(Br)o2)cc1 4.44%, COc1ccc(Cl)cc1NC(=O)CN(C)CC(=O)Nc1ccc(Br)cc1 3.57%, O=C(NN1C(=O)/C(=C\c2cccnc2)SC1=S)c1ccco1 13.7%, CCOc1ccc(NC(=O)CSc2nnc(C3CC3)n2C)cc1S(=O)(=O)N1CCCCC1 8.28%, COc1ccccc1N1CCN(C(=O)c2ccncc2)CC1 -0.56%, COc1ccc(Br)cc1CN1CCN(C(=O)c2ccc(OC)c(OC)c2)CC1 21%, COc1ccccc1C(=O)N1CCN(C(=O)c2ccncc2)CC1 1.76%, COc1ccc(OC)c(CN2CCN(C(=O)c3ccc(F)cc3)CC2)c1 25%, CCCCOc1ccc(/C=C/C(=O)N(CC)CC(=O)Nc2ccc3c(c2)OCCO3)cc1OC 11.7%, C/C(Cn1nc([N+](=O)[O-])cc1C)=N\NC(=O)COc1ccc(Cl)cc1Cl 6.26%, Cc1ccccc1NC(=O)c1c(C)nn(-c2ccccc2)c1Cl 8.16%, O=C(CSc1ncccn1)NCC1CCCO1 (stereo unspecified) 4.06%, COc1cc(/C=N\Nc2nc3ccccc3[nH]2)cc(OC)c1OC 29%, COc1cc(OC)c(OC)cc1/C=N/Nc1nc2ccccc2[nH]1 12.8%, COc1cc(/C=N/Nc2nc3ccccc3[nH]c2=O)ccc1O 15.8%, COc1ccc(O)c(/C=N/Nc2nc3ccccc3[nH]2)c1 1.94%, COc1ccc(NC(=O)c2c(C)nn(Cc3ccccc3)c2Cl)cc1S(=O)(=O)N1CCOCC1 2.08%, Cc1ccc(S(=O)(=O)N2CCC(C(=O)OC(C)C(=O)N3CCOCC3)CC2)cc1 (stereo unspecified) 4.25%, CCc1ccc(NC(=O)c2n[nH]c(=O)c3ccccc23)cc1 2.23%, COc1ccc(N2CCN(C(=O)CCN3C(=O)C4C5C=CC(C5)C4C3=O)CC2)cc1 (stereo unspecified) 10.9%, CCn1cc(CNC(=O)C2CCC(=O)N(CCc3cccc(F)c3)C2)cn1 (stereo unspecified) 4.69%, CCCNC(=O)COC(=O)C1CCN(S(=O)(=O)c2ccc3c(c2)OCCO3)CC1 2.29%, O=C(CN1CCN(c2ccc(F)cc2)CC1)NCC1CCCO1 (stereo unspecified) 12.3%, O=C(CSCSCC(=O)NCC1CCCO1)NCC1CCCO1 (stereo unspecified) 9.35%, O=C(CCCC(=O)NCC1CCCO1)NCC1CCCO1 (stereo unspecified) 7.04%, COc1ccccc1CC(=O)NCC1CCCO1 (stereo unspecified) 14.3%, Cc1cccc(C(C)C)c1NC(=O)Cc1ccc(S(=O)(=O)N2CCOCC2)s1 6.93%
